Compounds with a hit are over-represented: about 4.3% of the library has one in this group of screens.
MITF act: increases MITF-driven TRPM1 promoter luciferase signal. activation, % at 12.5 µM. SK-MEL-5 TRPM1-promoter luciferase, 24 h; % of positive control, neutral wells = 0. AID 588334. 0.75% of 300,000 active;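 active = mean activation of at least 80% with every replicate also reaching 80%; inconclusive = mean reaches 80% but some replicate falls short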
AF4-AF9 inh: blocks AF4 peptide binding to human AF9; AID 651704; AlphaScreen, biotin-AF4 peptide binding to FLAG-AF9; 0.47% of 350,000 active; inhibition, % at 10 µM; P42568;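 active = every replicate reaching a set inhibition limit, whatever the replicate mean, cut at about 25% in these data; inconclusive = mean inhibition reaches that limit but some replicates miss it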
FGF22 binding: binders of recombinant human FGF22 by thermal shift | Q9HCT0 | SYPRO orange fluorescence; percent of sucrose octasulfate shift, DMSO zero | activity (Tm shift, normalised), % at 9.99 µM | 1.5% of 340,000 active | AID 651658;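 active = mean Tm shift, scaled 0 neutral to 100 positive control, at about 1.3% or above, every replicate too, limit read from the data; inconclusive = no clear call, values can overlap the other calls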
Target sequence (Q9HCT0 whole entry, looked up): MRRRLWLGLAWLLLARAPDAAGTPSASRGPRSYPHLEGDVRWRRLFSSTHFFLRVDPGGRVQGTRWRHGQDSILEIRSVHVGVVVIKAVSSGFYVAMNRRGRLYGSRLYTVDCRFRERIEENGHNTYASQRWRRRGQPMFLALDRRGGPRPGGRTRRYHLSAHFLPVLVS
SMARCA2 activ: activators of SMARCA2 function; activation, % at 9.1 µM; 1% of 370,000 active; MG213 cells, MMTV-luciferase reporter, dexamethasone, overnight; in the data active = activation above about 7.8%
Wnt bcat act: activators of Wnt/beta-catenin signaling; Wnt/beta-catenin reporter cell assay, activator, plate reader; activation, % at 9.35 µM; 1.2% of 300,000 active; in the data active = activation above about 30%, passing the limit was not always enough; inconclusive = no clear call, values can overlap the other calls
esBAF inh: SWI/SNF esBAF complex inhibition | mouse ES cells, Bmi1-luciferase knock-in reporter, 24 h; 100% = twice the neutral-well signal | AID 602393 | 2% of 350,000 active | reporter increase, % at 12.5 µM; in the data active = activation above about 40%; inconclusive = no clear call, values can overlap the other calls;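 note: a rise in the Bmi1 reporter signal indicates esBAF inhibition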
Numbers stand for hits; 0 = inactive; ? = inconclusive; - = no result shown.

SMILES	MITF act	AF4-AF9 inh	FGF22 binding	SMARCA2 activ	Wnt bcat act	esBAF inh
CO[C@@H]1CN(C)C(=O)c2cc(NC(=O)c3cnccn3)ccc2OC[C@@H](C)N(C(C)=O)C[C@H]1C	-	0	0	-	-	0
O=C(Cc1ccccn1)NCC[C@@H]1CC[C@@H](NS(=O)(=O)c2ccc(F)cc2)[C@@H](CO)O1	-	0	0	-	-	0
COc1cc2c(cc1NC(=O)c1ccncc1)oc1ccccc12	0	-	-	-	-	-
NC(=O)c1c(NC(=O)c2ccco2)sc2c1CCC2	0	-	-	0	-	103.1
N#C/C(=C/c1ccc(N2CCCCC2)o1)C(=O)Nc1ccc(Cl)cc1	0	-	-	0	-	59.8
Nc1ccc(SCc2cccnc2)cc1	0	0	0	0	0	0
COC(=O)c1ccc(CN2CC(=O)N3[C@@H](CO)[C@@H](c4ccc(-c5ccccc5F)cc4)[C@@H]3C2)cc1	-	0	-	-	-	-
CC(C)(C)NC(=S)NNC(=O)c1ccc2ncccc2c1	0	0	0	0	0	57
CC(Sc1nc(-c2ccccc2)cc(C(F)(F)F)n1)C(=O)N1CCCC1 (stereo unspecified)	-	49	0	0	0	0
CCOc1ccc(-c2n[nH]c(C(=O)NN)c2C)cc1	0	0	0	0	0	55
COc1cccc(/C=N/Nc2cc(Cl)nc(C)n2)c1O	0	0	0	0	0	-
O=C(c1nnc(-c2ccncc2)o1)c1ccccc1Cl	0	-	-	0	35	0
CCOC(=O)c1cnc(/N=C/N(C)C)s1	0	0	0	7.9	0	-
COC(=O)C[C@@H]1C=C[C@@H](NS(=O)(=O)c2ccccc2F)[C@@H](CO)O1	-	0	0	-	-	0
C[C@@H]1CN([C@@H](C)CO)C(=O)c2cc(N(C)C)ccc2O[C@@H]1CN(C)Cc1ccc(-c2ccccc2)cc1	-	48	0	-	-	0
Cn1cccc1/C=C1\CCc2ccccc2C1=O	0	-	0	0	34	0
O=C(Nc1cccc(F)c1)N1CC(=O)N2[C@H](CO)[C@@H](c3ccc(-c4ccc(F)cc4)cc3)[C@H]2C1	-	0	-	-	-	-
C[C@H](NC(=O)C[C@H]1C[C@H]2c3cc(NC(=O)NC4CCCC4)ccc3O[C@H]2[C@H](CO)O1)c1ccccc1	-	0	-	-	-	0
O=C(C[C@@H]1CC[C@H](NC(=O)C2CC2)[C@@H](CO)O1)Nc1nccs1	-	0	0	-	-	0
Cn1c(SCC(=O)O)nc2ccccc2c1=O	0	0	0	0	0	0
O=C(/C=C/NNC(=O)c1ccccc1O)c1ccccc1	0	0	0	0	0	61.1
CCN(CC)S(=O)(=O)c1cccc(-c2nnc(SCC(=O)NC)n2N)c1	0	0	43.8	0	0	-
COc1cc2sc(NC(=O)c3ccco3)nc2cc1Cl	0	0	0	0	?	52
C[C@H](NC(=O)C[C@H]1C=C[C@@H](NC(=O)Nc2ccc3c(c2)OCO3)[C@@H](CO)O1)c1ccccc1	-	0	-	-	-	-
CCCc1nn2c(N)c(/C=C3\C=Nc4ccccc43)c(=O)nc2s1	0	0	0	0	0	-
SMILES	MITF act	AF4-AF9 inh	FGF22 binding	SMARCA2 activ	Wnt bcat act	esBAF inh
CC(C(=O)NC(C)(C)C)N1C(=O)c2cccc3cccc(c23)C1=O (stereo unspecified)	0	0	43	0	0	-
O=C(c1cc2cc(Br)ccc2o1)N1CCOCC1	0	0	0	0	0	-
COC(=O)c1ccc(N/N=C/c2cc([N+](=O)[O-])cc(OC)c2O)cc1	0	0	-	0	0	0
O=C(CCC1CCCCC1=O)c1ccccc1 (stereo unspecified)	0	-	-	0	-	0
CCc1nc2oc3cc(OC)ccc3c(=O)c2c(=O)n1Cc1ccccc1	0	0	0	-	0	0
O=C(Nc1ccc(C2=NCCN2)cc1)c1ccc(C(=O)Nc2ccc(C3=NCCN3)cc2)c([N+](=O)[O-])c1	0	38	0	0	0	-
O=C(Nc1ccc(N2CCOCC2)cc1)c1cc2ccccc2o1	0	-	-	0	-	46.1
Cc1nn(Cc2ccccc2)c(Cl)c1C(=O)NCCc1ccccc1	0	0	0	0	47	-
CC(C)Oc1ccc(C(=O)NC2CCCCC2)cc1	0	-	-	0	-	50.0
Fc1ccccc1-c1n[nH]c(=S)n1N=Cc1cccc(OCc2ccccc2)c1	-	-	-	0	-	-
COc1ccc(-c2cc3ccccc3cn2)cc1	0	0	43.9	0	0	0
Cc1cc(C(=O)COC(=O)c2ccc(NC(=O)CC#N)cc2)c(C)n1CC(F)(F)F	-	0	0	0	0	61.9
CO[C@H]1CN(C)C(=O)c2ccc(NC(=O)Cc3ccccc3)cc2OC[C@@H](C)NC[C@H]1C	-	0	0	-	-	0
O=C1OC[C@@H]2CCCN2C(=O)[C@@H](CC(=O)N(CCO)Cc2ccccc2)C/C=C\C[C@@H]1Cc1ccc(F)cc1	0	0	44.3	0	0	0
O=c1c2sc(-c3ccccc3)cc2nc2n1CCCCC2	-	0	0	0	56	-
COc1ccc2nc(NC(=O)C3CCN(C(=O)c4ccco4)CC3)sc2c1	-	0	0	0	0	53
Fc1ccccc1-c1nc(-c2ccccc2)no1	0	-	-	0	46.1	0
CCCCOCCCNC(=O)C[C@H]1C[C@@]2(C(=O)OC)C(=C[C@H](COCc3ccccc3)O[C@@H]2C)N(CCc2ccc(OC)c(OC)c2)C1=O	-	-	-	0	-	-
COc1ccc(C(=O)COC(=O)C2CCCN2C(=O)C23CC4CC(CC(C4)C2)C3)cc1 (stereo unspecified)	0	0	43.2	0	0	-
C[C@H]1CN([C@@H](C)CO)C(=O)c2cc(NS(C)(=O)=O)ccc2O[C@H]1CN(C)CC1CCCCC1	-	0	0	-	-	0
COCC#Cc1cnc2c(c1)C(=O)N([C@@H](C)CO)C[C@H](C)[C@H](CN(C)C(=O)NC1CCCC1)O2	-	0	0	-	-	0
Cc1nn(-c2ccccc2)c(N)c1N=Nc1ccc(Cl)cc1	0	0	0	0	0	80
O=C(Nc1nc(-c2ccccc2)cs1)c1ccco1	-	0	0	0	43	-
Cc1ccc(COc2ccc3c(c2)OCO3)cc1	0	0	0	0	33.4	0
Cc1ccc(S(=O)(=O)N[C@H]2CC[C@@H](CC(=O)N3CCN(c4ccccc4)CC3)O[C@H]2CO)cc1	-	0	0	-	-	0
Cc1ccc(-c2csc(NC(=O)C3=COCCO3)n2)cc1	?	-	-	0	-	-
Cc1cccc(NC(=O)C(=O)NCCCN2CCOCC2)c1	0	0	42.9	0	0	-

High-throughput results (PubChem BioAssay)
